# From PubChem BioAssay AID1508611 (The Scripps Research Institute Molecular Screening Center, 2020)
# The whole screen tested about 6,700 compounds, of which about 20 (0.3%) were called active. The list comes from a sample in which actives are over-represented; it also holds similar structures and randomly drawn compounds. A number with no mark means an inactive call.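 The calls were made as follows: active = mean percent activation in the counterscreen above 29.09%; inactive = the rest.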
# Target: Glucose-dependent insulinotropic receptor (Homo sapiens) (UniProt Q8TDV5)
# Sequence (Q8TDV5 whole entry, looked up): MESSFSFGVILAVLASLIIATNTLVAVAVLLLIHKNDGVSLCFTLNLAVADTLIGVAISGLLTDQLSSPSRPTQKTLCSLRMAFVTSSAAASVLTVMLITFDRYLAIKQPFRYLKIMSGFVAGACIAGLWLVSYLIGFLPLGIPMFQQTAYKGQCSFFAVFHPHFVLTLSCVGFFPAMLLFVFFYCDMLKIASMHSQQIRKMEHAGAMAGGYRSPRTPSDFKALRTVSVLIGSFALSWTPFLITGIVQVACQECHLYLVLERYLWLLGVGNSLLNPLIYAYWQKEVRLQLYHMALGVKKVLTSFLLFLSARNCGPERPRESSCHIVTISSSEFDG
# Assay: GPR119 activators in beta-arrestin cells, counter-screen for GPR151 activator project, cell-based, PathHunter beta-arrestin, luminescence, triplicate (AID 1508611);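 also: counterscreen on off-target GPR119 to flag nonselective hits from the GPR151 activator screen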
# Conditions: 90 min, at 11.2 µM, stronger effect = higher value, 0 = compound-well median, 100 = enzyme-acceptor control
row,Structure (SMILES),activation
1,O=C(CN1C(=O)S/C(=C\c2ccc(Cl)s2)C1=O)Nc1ccccc1F,-11%
2,O=C(NCc1nnc(SCC(=O)N2N=C(c3cccs3)CC2c2ccc(F)cc2)n1Cc1ccccc1)c1cccc(F)c1 (stereo unspecified),-10.8%
3,CCOC(=O)C1=C(CC)OC(N)=C(C#N)C1c1ccc(C(F)(F)F)cc1 (stereo unspecified),-9.1%
4,CCOC(=O)c1cccc(NC(=O)/C=C/c2ccccc2)c1,2.43%
5,O=[N+]([O-])c1ccc2ncnc(Nc3cccc(C(F)(F)F)c3)c2c1,9%
6,O=C(COc1ccc(CO)cc1)Nc1ccc(Cl)c(Cl)c1,-3.53%
7,C[C@H]1Cc2c(COc3ccccc3)nc3c(c2CO1)CN(C(=O)NCc1ccco1)CC3,9.06%
8,CCOc1ccc(NC(=O)COc2cccc(C)c2C)cc1,6%
9,O=C(NCc1ccsc1)c1ccc(-n2cccc2)cc1,-3.28%
10,C/C(=N/N1CCN(Cc2ccc(C)cc2C)CC1)c1ccc([N+](=O)[O-])cc1,-0.84%
11,CCOC(=O)C1=CN(C)C=C(C(=O)OCC)C1c1ccc(OC)cc1,7.33%
12,COc1ccc(Br)cc1C(=O)NCC1COc2ccccc2O1 (stereo unspecified),-9.64%
13,O=C(COc1ccc([N+](=O)[O-])cc1)Nc1ccc2oc(-c3cccc(F)c3)nc2c1,-7.11%
14,CC(C)C(=O)NNS(=O)(=O)c1ccc([N+](=O)[O-])cc1,0.04%
15,CCOC(=O)c1ccc2nc(NC(=O)CSc3nc4ccccc4[nH]3)sc2c1,6.61%
16,Cn1c(=O)c2c(nc(SCC(=O)O)n2Cc2ccc(F)cc2)n(C)c1=O,-2.28%
17,Cc1nc(-c2cccc(NC(=O)C3CC(=O)c4ccccc43)c2)cs1 (stereo unspecified),4.74%
18,CC(C)(C)NC(=O)Cc1coc2ccc3ccccc3c12,-5.33%
19,Brc1cnc(NC2CCCCC2)nc1,4.03%

row,Structure (SMILES),activation
1,O=C(Nc1ccc(NC(=O)c2cccc3c(Br)cccc23)cc1)c1ccco1,16.8%
2,CCc1ccc(NS(=O)(=O)c2ccc(Cl)cc2)cc1,1.55%
3,CO[C@@H]1COC(=O)[C@@H](C)COC(=O)[C@H](C)NC(=O)C/C=C/[C@H]1C,10.4%
4,CCCCc1ccc(N=Cc2nc(-c3cccc4ccccc34)oc2O)cc1,-7.98%
5,COc1ccc(C(=O)Nc2ccc(S(=O)(=O)NC(C)C)cc2)cc1,13.4%
6,CC(=O)Nc1ccc(NC(=O)c2ccc3nc(Br)sc3c2)cc1,-3.64%
7,COc1ccc(OC)c(S(=O)(=O)Oc2ccc(Cl)c3cccnc23)c1,14.7%
8,Cc1ccccc1C(=O)NCc1nc(-c2ccc(Cl)cc2)no1,10.3%
9,CCOc1ccccc1-c1cc(C(=O)N2CCOCC2)c2ccccc2n1,-4.4%
10,COc1ccccc1NC(=O)NCc1nc(-c2ccc(OC)c(OC)c2)no1,-3.49%
11,O=C(Cn1c(=S)nc2ccccn21)N1CCc2ccccc2C1,4.38%
12,COc1ccccc1C(=O)N/C(=C\c1ccc2c(c1)OCO2)C(N)=O,4.53%
13,CC1(C(=O)Nc2cccc(C(F)(F)F)c2)CC2c3ccccc3C1c1ccccc12 (stereo unspecified),0.35%
14,CC1=C(C(=O)Nc2cccc(F)c2)C(c2ccccn2)C2=C(CCCC2=O)N1 (stereo unspecified),0.3%
15,CC(=O)NC(CC(=O)O)c1ccc(F)cc1 (stereo unspecified),3.48%
16,CCOC(=O)Cc1coc(NC(=O)c2ccc(Cl)cc2)n1,16.4%
17,O=C(c1cc([N+](=O)[O-])ccc1NC1CCCCC1)N1CCOCC1,-18.9%
18,Cc1ccc(C2=NC(c3cc(Br)ccc3F)NC(c3cc(Cl)ccc3O)C2)cc1 (stereo unspecified),6.67%
19,C=CCNC(=O)C(=O)NCC1OCCCN1S(=O)(=O)c1ccccc1 (stereo unspecified),-6.88%

row,Structure (SMILES),activation
1,CCOc1cc(C2C3=C(CCCC3=O)NC3=C2C(=O)CCC3)cc(Br)c1OCC,8.25%
2,Cc1ccc(NC(=O)CSc2nnc(-c3ccc(N)cc3)n2C)cc1Cl,5.44%
3,CCOC(=O)c1cc2cc(-c3c(C)oc4cc(OC(C)=O)ccc4c3=O)ccc2o1,-2.06%
4,COCCNC(=O)c1cc2c(=O)n3ccccc3nc2n(CCc2ccccc2)c1=N,3.06%
5,COCCNC(=S)N1CCN(c2ccccc2OC)CC1,-11.2%
6,Cc1nnc(SCC(=O)NCc2ccccc2)s1,-8.49%
7,CC(C)CNc1nc2c(c(=O)[nH]c(=O)n2C)n1CC(C)O (stereo unspecified),5.13%
8,O=c1[nH]c(=S)[nH]c(O)c1C=Nc1ccc(F)c(Cl)c1,5.32%
9,CCN1/C(=C/c2ccc3cc(C)ccc3[n+]2CC)Sc2ccc(-c3ccccc3)cc21,0.91%
10,CCOc1ccc(NC(=O)N2CCN(CC)CC2)cc1,6.5%
11,COc1cc2nc(-c3cccc(C(C)=O)c3)nc(Nc3ccc(N4CCOCC4)cc3)c2cc1OC,1.25%
12,CS(=O)(=O)N(CC(=O)Nc1ccc(F)cc1F)c1ccc(F)cc1,-2.79%
13,COc1ccccc1C1CCCN1C(=O)C1CCN(c2nc(C)c3ccccc3n2)CC1 (stereo unspecified),0.39%
14,COc1ccc(NC(=S)N2CCN(S(=O)(=O)c3ccc(F)cc3)CC2)c(OC)c1,-3.67%
15,COC(=O)NNC(=S)Nc1cc(S(=O)(=O)N(C)C)ccc1C,-12.9%
16,Cc1cccc(NC(=O)CSc2nc3[nH]ncc3c(=O)[nH]2)c1,0.57%
17,CSc1nc(N)nc2nc[nH]c12,-1.61%
18,CN1C(=O)c2ccc(N3C(=O)c4cccc([N+](=O)[O-])c4C3=O)cc2C1=O,-8.76%
